Compounds with a hit are over-represented: about 19% of the library has one in this group of screens.
DT40 TDP1 CPT: growth inhibition of DT40 Tdp1-/-;hTDP1 cells with camptothecin (screen for TDP1 inhibitors). chicken DT40 Tdp1-/-;hTDP1 cells + 20 nM CPT, ATP luminescence, 48 h. Potency, µM (titrated, usually from 46.2 µM), for the others: at the highest dose activity change, negative = growth inhibition, hits mostly inhibitors. actives 12% (n = 420,000); note: nearly all actives have a fitted effect of over 55% in size
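Cell growth measured by CellTiter-Glo luminescence after a minimum 48 h, 37 C compound exposure with 20 nM CPT in Tdp1-knockout DT40 cells stably expressing hTDP1, seeded 400/well; qHTS titration format.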
HT1080 IDH1KD tx: kills HT-1080 cells with IDH1 knockdown; HT-1080 IDH1 knockdown viability, ATP luminescence, 48 h; Potency, µM (top dose mostly 46.1 µM), for inactives: at the highest dose activity, negative = toxicity, most hits filed as cytotoxic; actives 2% (n = 360,000); AID 686971;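 note: 0% = DMSO wells and -100% = cell-free medium wells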
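In this qHTS, HT-1080 cells depleted of IDH1 are exposed for 48 h at 37 °C to compound titrations. Toxicity is scored from CellTiter-Glo luminescence, with DMSO as full viability and medium alone as none.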
KB-3-1 tox: KB-3-1 parental cell cytotoxicity; Potency, µM (series often up to 46.1 µM), hits mostly cytotoxic; actives 1.4% (n = 400,000); KB-3-1 viability, CellTiter-Glo ATP luminescence, 72 h; AID 1347075; note: nearly all actives have a fitted effect of over 60% in size
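Luminescent ATP read-out (CellTiter-Glo) measures survival of drug-naive KB-3-1 cells after 72 h compound exposure at 37 °C. Titration series was screened from lowest to highest concentration, with DMSO vehicle plates as background controls.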
HT1080NT lethal: kills 2HG-producing HT-1080-NT fibrosarcoma cells; HT-1080-NT fibrosarcoma viability, CellTiter-Glo ATP luminescence, 48 h; Potency, µM (series often up to 46.1 µM), inactives show at the top dose activity, negative = less viability, hits mostly cytotoxic; actives 1.6% (n = 360,000); AID 686970;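 note: NT is the 2HG producing partner of a matched IDH1 knockdown line; 0% = DMSO-treated cells and -100% = media-only wells without cells; nearly all actives have a fitted effect of over 55% in size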
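Viability of the 2HG-overproducing fibrosarcoma line after 48 hours of compound exposure at 37 degrees C was determined by luminescence with CellTiter-Glo, and concentration-effect curves were then fitted and categorized.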
DT40 TDP1 no CPT: qHTS for Inhibitors of human tyrosyl-DNA phosphodiesterase 1 (TDP1): qHTS in cells in absence of CPT; actives 15% (n = 420,000); AID 686978, 2013; DT40 Tdp1-/- hTDP1 cells, no CPT, ATP luminescence, 48 h; Potency, µM (doses to about 46.2 µM), for inactives: at the top dose activity change, negative = growth inhibition, hits mostly inhibitors; note: nearly all actives have a fitted effect of over 55% in size
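Seeded 400 DT40-hTDP1 cells/well (vehicle DMSO, no 20 nM CPT); pinned compounds; ≥48 hr at 37 °C; CellTiter-Glo luminescence as viability measure.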
KB-V1 MDR tox: KB-V1 MDR subline cytotoxicity; KB-V1 MDR cells viability, CellTiter-Glo, 72 h; Potency, µM (highest dose often 46.1 µM), hits mostly cytotoxic; actives 3.4% (n = 400,000); note: nearly all actives have a fitted effect of over 60% in size
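KB-V1 MDR subline cells in DMEM (phenol-red free, 10% FBS) exposed to compounds in qHTS concentration series for 72 h at 37 degrees C. Viability read by CellTiter-Glo luminescence; concentration-effect curves fitted after normalization and correction.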
* marks the source's active call; other numbers are inactive results; i = inactive; ? = inconclusive; nt = no result given; [ ] = dose if it differs, or a comment. Calls come from the whole dose curve; as a rule, active = well fitted curve in the direction sought with a large enough effect; inconclusive = small, poorly fitted or top-dose-only effect, or another doubt; inactive = no such curve, though single readings can be large; an effect the other way counts as inactive or inconclusive. Unless noted, % is set by controls: 0 for no effect and ±100 for the full control effect; potency is the fitted concentration of half-maximal effect.

SMILES | DT40 TDP1 CPT | HT1080 IDH1KD tx | KB-3-1 tox | HT1080NT lethal | DT40 TDP1 no CPT | KB-V1 MDR tox
CCOC(=O)c1ccc(-c2ccc(-c3cc(=O)oc4cc(OC)c(OC)c(OC)c34)cc2)cc1 | 18.4µM* | 5.5% | i | 10.2% | 18.4µM* | i
COC(=O)c1ccc(-n2nnnc2SCC(=O)Nc2ccccc2C(=O)OC)cc1 | ? | -1.9% | i | -0.9% | ? | i
CCc1nnc(NC(=O)CSc2nnc(C3CCCCC3)n2-c2cccc(Cl)c2)s1 | -29.0% | 3.8% | i | 2.6% | ? | 4.11µM*
COc1ccc(NC(=O)CCC(=O)Nc2nnc(C3CCCCC3)s2)c(OC)c1 | -3.6% | 7.7% | i | 15.8% | 3.6% | ?
COc1cc(-c2c(C(C)=O)c(C)nc3c2C(=O)c2ccccc2-3)cc(OC)c1OC | ? | -0.1% | i | 5.0% | 0.9% | i
CC(C)N(C(=O)CSc1nnc(C2CC2)n1C1CC1)c1ccccc1 | 2.8% | 13.2% | i | 12.8% | -14.7% | i
CCCOc1ccc(NC(=O)CC2C(=O)N(c3ccc(Cl)cc3)C(=O)N2CCc2ccncc2)cc1 (stereo not given) | ? | nt | nt | nt | 25.9µM* | nt
Nc1nc(Nc2cccc(F)c2)nc2ccccc12 | 18.4µM* | ? | i | ? | 18.4µM* | ?
COc1cccc(CNC(=O)CCCn2nc(C)c3c(C)n(-c4ccc(C)cc4)nc3c2=O)c1OC | 10.3µM* | -3.5% | i | 0.0% | ? | i
NC(=O)C1CCN(C(=O)/C=C/c2ccco2)CC1 | -17.0% | 0.1% | i | -3.9% | -3.0% | i
O=C(Cn1cc(/C=C\[N+](=O)[O-])c2ccccc21)Nc1ccccc1 | 20.6µM* | 3.66µM* | ? | ? | 14.6µM* | ?
COc1ccc(CC2(CO)CCN(Cc3ccc4c(c3)CCO4)CC2)cc1 | -13.2% | 20.6µM* | i | ? | -27.9% | ?
CCOCCCn1c(SCC(=O)Nc2ccccc2OC)nc2c(oc3ccccc32)c1=O | ? | nt | i | nt | 25.9µM* | i
CCCNC(=O)C[C@H]1C[C@H]2c3cc(NC(=O)Nc4ccc(F)cc4)ccc3O[C@H]2[C@@H](CO)O1 | 1.84µM* | 9.0% | i | 12.0% | 2.31µM* | i
N/C(=N\OC(=O)c1ccc(Cl)c([N+](=O)[O-])c1)c1ccccn1 | -4.9% | 16.4µM* | i | ? | -20.0% | i
N#Cc1ccccc1OCC(=O)OCC(=O)NC1CC1 | -4.8% | 7.5% | i | 7.1% | 15.4% | ?
CCN(C(=O)c1ccccc1F)c1nc(-c2ccc(OC)cc2)cs1 | 20.6µM* | -8.6% | ? | ? | 20.6µM* | i
O=C(COC(=O)Cc1ccccc1)NCc1ccc2c(c1)OCO2 | 4.3% | 22.0% | i | 4.9% | -13.2% | ?
CCCCC(=O)NC(c1cccs1)c1cc(Cl)c2cccnc2c1O (stereo not given) | 3.66µM* | ? | ? | ? | 2.59µM* | ?
Cc1nc2c(-c3ccc(F)cc3)c(C)nn2c(C)c1CCC(=O)NCc1cccc(Cl)c1 | ? | nt | ? | nt | ? | i
CC(c1cccs1)N(C)Cc1nc(CCc2ccccc2)no1 (stereo not given) | -2.8% | 19.8% | i | 22.4% | 2.4% | i
CCC(Oc1ccccc1)C(=O)Nc1ccsc1C(=O)OC (stereo not given) | ? | -6.0% | i | -6.3% | ? | i
CN(C)S(=O)(=O)c1ccc(N2CCCC2)c(C(=O)Nc2ccccc2Br)c1 | 2.3% | -4.4% | i | 4.1% | ? | i
CCOc1ccccc1NC(=O)CN1C(=O)COc2ccc(S(=O)(=O)Nc3ccccc3)cc21 | 16.4µM* | nt | i | nt | 18.4µM* | i
CCN(CC)S(=O)(=O)c1cccc(-c2n[nH]c(=S)n2C)c1 | 12.3% | 10.3% | i | 9.3% | -12.0% | ?
SMILES | DT40 TDP1 CPT | HT1080 IDH1KD tx | KB-3-1 tox | HT1080NT lethal | DT40 TDP1 no CPT | KB-V1 MDR tox
COc1cccc(Cn2c(=O)c(-c3cn(C)c4ccccc34)nc3cnc(OC)nc32)c1 | 0.1% | nt | nt | nt | -6.7% | nt
COc1cc2cc[n+]3cc4c(OC)c(OC)ccc4cc3c2cc1OC | 2.31µM* | nt | nt | nt | 2.91µM* | nt
COc1ccccc1N1CCN(C(=O)COc2cc(C)cc3oc(=O)cc(C)c23)CC1 | 16.4µM* | -0.9% | i | -1.1% | 20.6µM* | ?
COc1ccc(S(=O)(=O)N2CCOCC2)cc1NC(=O)c1cccc2c(=O)c(C)c(-c3ccccc3)oc12 | ? | 0.7% | ? | -2.4% | 5.17µM* | i
Cc1ccc2ccc3cc(C(=O)N4CCN(c5ccccc5)CC4)nc3c2[nH]1 | ? | nt | ? | nt | 18.4µM* | i
Cc1ccc(NC(=O)C2C3CCC(O3)C2C(=O)O)c(Br)c1 (stereo not given) | 7.4% | -27.0% | i | -1.3% | 8.7% | i
Oc1ccc(N2CCN(C(c3cccnc3)c3nnnn3Cc3ccccc3)CC2)cc1 (stereo not given) | ? | 8.1%[9.24 µM] | i | -1.4% | 18.4µM* | i
C/C(=N/NC(=O)c1ccc(C)nc1)c1ccc2c(c1)CCCC2 | 14.6µM* | 23.1µM* | ? | 16.4µM* | 23.1µM* | 10.3µM*
Cc1cc(NS(=O)(=O)c2ccc(NC(=O)c3ccc([N+](=O)[O-])s3)cc2)nc(C)n1 | -26.6% | -29.9% | ? | -18.2% | 0.8% | i
C=C1C=C(C)n2ncc(C(=O)Nc3ccc(NC(C)=O)c(Cl)c3)c2N1 | ? | nt | ? | nt | ? | i
CCCCSc1nnc2c(n1)OC(c1ccc(C)s1)Nc1ccccc1-2 (stereo not given) | 18.4µM* | nt | nt | nt | 11.6µM* | nt
Nc1nc2ccccc2n1C(=O)c1ccccc1 | ? | ? | i | ? | 18.4µM* | ?
O=C(Nc1c2c(nn1-c1ccc(Cl)cc1)CS(=O)(=O)C2)c1ccc2c(c1)OCO2 | -8.2% | -9.4% | i | 8.0% | -3.1% | i
CC(=O)c1cccc(Nc2ccc3cc(S(=O)(=O)N4CCCC4)ccc3n2)c1 | ? | nt | i | nt | ? | i
COc1cc(NC(=S)N2CCc3ccccc3C2)cc(OC)c1 | 2.5% | 26.4% | i | 12.5% | -2.4% | i
O=C(Cc1ccc(F)cc1)NCc1ccc2c(c1)CCN2C(=O)c1ccc(F)cc1 | ? | nt | i | nt | 9.2µM* | i
Cc1ccccc1Oc1cc(-n2ncc(Cl)c(Cl)c2=O)ncn1 | 0.651µM* | 7.31µM* | 14.6µM* | 13µM* | 0.411µM* | i
Cc1ccc2cc(/C=C/C(=O)c3ccco3)c(Cl)nc2c1 | 10.3µM* | 11.6µM* | i | ? | 20.6µM* | ?
CCN(CC)S(=O)(=O)c1ccc(N2CCOCC2)c(NC(=O)C2=COCCO2)c1 | ? | 8.6% | i | 5.3% | ? | i
CCCCN(C(=O)CSCC(=O)Nc1ccc(C)cc1)c1c(N)n(CC(C)C)c(=O)[nH]c1=O | 2.6% | -0.2% | i | 0.1% | 1.2% | i

Screening results (PubChem)
